Activity calls are given as the source filed them.
How the values were obtained:
[1] = target: Albumin (Bos taurus) (UniProt P02769); experiment: compounds binding labelled BSA control protein – biochemical, small-molecule microarray, Alexa647 label, 635/667 nm fluorescence, artefact control for SMM control protein annotation, profiling panel (AID 1118); settings: BSA-A647 binding, fluorescence 635 nm, higher = more signal;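 also: score merges 667 nm emission intensity and signal-to-noise per printed compound spot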
[2] = probe aXIP binding to arrayed compounds – biochemical, NeuroSMM set, 635/667 nm fluorescence, primary screen (AID 1119); settings: small-molecule microarray, higher = more signal, called active from +8 up or from −8 down;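 also: probe is the protein aXip251-270 applied at 1 µg/mL to compound-printed slides; binding of probe to printed compounds measured as 667 nm fluorescence plus signal to noise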
[3] = probe aNOTCH3 binding on compound microarray – biochemical, small-molecule microarray, 635/667 nm fluorescence, primary screen (AID 1120); settings: higher = more signal;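 also: probe is a biotin-tagged antibody raised against NOTCH3 rather than NOTCH3 protein; score merges spot fluorescence near 667 nm with spot signal to noise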
[4] = probe aNOTCH2 binding on compound microarray – biochemical, small-molecule microarray, 635/667 nm fluorescence, primary screen (AID 1121); settings: higher = more signal;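 also: score merges feature fluorescence read at 667 nm with its signal to noise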
[5] = target: Carbonic anhydrase 2 (Homo sapiens) (UniProt P00918); experiment: compounds binding carbonic anhydrase 2 – biochemical, small-molecule microarray, Alexa647-labelled CAII, profiling panel (AID 1122); settings: CAII-A647 binding fluorescence, higher = more signal
[6] = COS7 lysate on small-molecule microarray, probe aHis, 635 nm (AID 1123); settings: COS7 cell lysate, fluorescence, higher = more signal;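 also: z-score combines 667nm fluorescence intensity with signal-to-noise per printed compound spot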
[7] = probe aLAP1 signal on lysate-treated microarray – cell lysate, small-molecule microarray, COS7 lysate, primary screen (AID 1124); settings: probe aLAP1, fluorescence, higher = more signal;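 also: lysate comes from COS7 cells expressing LAP1 and is applied at 0.3 µg/mL; score merges spot fluorescence near 667 nm with signal-to-noise over triplicate slides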
[8] = test system: Sam68 (KHDRBS1); experiment: compounds binding KHDRBS1 protein – biochemical, small-molecule microarray, 635 nm fluorescence, primary screen (AID 1125); settings: higher = more signal;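 also: score merges 667 nm channel intensity with signal to noise over triplicate slides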
[9] = test system: Chordin-like protein 2 (CHRDL2); experiment: compounds binding chordin-like 2 – biochemical, small-molecule microarray, 635 nm fluorescence, primary screen (AID 1126); settings: fluorescence 635 nm, higher = more signal;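 also: printed compound slides probed with Chrdl2 protein at 4 µg/mL for 1 h at 4 C; score merges 667 nm emission intensity with signal to noise over three replicate slides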
[10] = target: Concanavalin-A (Canavalia ensiformis) (UniProt P02866); experiment: compounds binding concanavalin A lectin – biochemical, small-molecule microarray, Alexa647 label, 635 nm, artefact control for SMM control protein annotation, primary screen (AID 1127); settings: ConA-A647 binding fluorescence, higher = more signal;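 also: z combines 667 nm emission intensity with signal-to-noise across three replicate slides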
Sequence of Concanavalin-A (Canavalia ensiformis) (P02866 whole entry, looked up): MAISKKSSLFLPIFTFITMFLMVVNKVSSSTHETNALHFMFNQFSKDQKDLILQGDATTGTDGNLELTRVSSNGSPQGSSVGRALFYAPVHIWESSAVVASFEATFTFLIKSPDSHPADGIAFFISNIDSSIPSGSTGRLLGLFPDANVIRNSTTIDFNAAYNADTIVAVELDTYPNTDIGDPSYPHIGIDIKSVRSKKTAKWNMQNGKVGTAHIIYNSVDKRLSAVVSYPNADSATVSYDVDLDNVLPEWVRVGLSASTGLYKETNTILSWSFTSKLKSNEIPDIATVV

Sequence of Albumin (Bos taurus) (P02769 whole entry, looked up): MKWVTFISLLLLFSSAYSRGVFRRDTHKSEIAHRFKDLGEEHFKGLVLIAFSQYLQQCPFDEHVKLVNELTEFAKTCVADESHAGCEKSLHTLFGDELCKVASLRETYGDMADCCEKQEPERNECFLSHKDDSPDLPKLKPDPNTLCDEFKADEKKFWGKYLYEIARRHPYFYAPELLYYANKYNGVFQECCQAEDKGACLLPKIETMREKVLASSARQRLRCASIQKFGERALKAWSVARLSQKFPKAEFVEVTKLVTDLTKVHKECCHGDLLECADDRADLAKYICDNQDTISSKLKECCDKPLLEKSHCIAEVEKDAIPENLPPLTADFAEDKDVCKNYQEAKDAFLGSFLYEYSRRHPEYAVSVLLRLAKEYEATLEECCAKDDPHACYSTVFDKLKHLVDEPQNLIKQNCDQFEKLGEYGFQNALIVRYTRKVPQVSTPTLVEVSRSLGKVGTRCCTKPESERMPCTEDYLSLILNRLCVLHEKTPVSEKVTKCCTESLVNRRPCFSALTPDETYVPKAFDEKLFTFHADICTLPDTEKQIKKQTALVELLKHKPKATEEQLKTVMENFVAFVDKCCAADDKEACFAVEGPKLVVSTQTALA

Structure (SMILES) | composite z-score [1] | composite Z-score [2] | composite z-score [3] | composite z-score [4] | composite z-score [5] | composite z-score [6] | composite z-score [7] | composite z-score [8] | composite z-score [9] | composite z-score [10]
C=CCC(OC(C)=O)[C@@H]1[C@@H](N(Cc2cc3ccccc3o2)C(=O)Cc2ccc(F)cc2)c2cc(OCCCO)ccc2N1C(=O)Cc1ccc(OC)cc1 (stereo not given in full) | 0.323 | -0.353 (inactive) | -0.0932 | -0.178 | -0.446 | -0.372 | -0.374 | -0.243 | 0.448 | -0.437
COCCCNC(=O)[C@@]1(CCS(=O)(=O)c2ccccc2)N=C(c2ccc(OCCCO)cc2)O[C@H]1c1ccccc1 | 0.533 | 0.164 (inactive) | 0.303 | 0.529 | 0.577 | 3 | 1.01 | 1.31 | -0.0021 | 0.261
CCOC(=O)NN=C1C[C@@H](O)[C@@H](O)[C@@H]2[C@@H]3C(=O)N(C(C)(C)C)C(=O)[C@@H]3CC[C@@H]12 | -0.422 | 0.136 (inactive) | -0.0328 | -0.14 | -1.23 | -0.443 | 0.171 | -0.605 | -0.63 | -0.651
COc1ccc(COC(=O)NN=C2C[C@@H](O)[C@@H](O)[C@@H]3[C@@H]4C(=O)N(c5ccc(F)cc5F)C(=O)[C@@H]4CC[C@@H]23)cc1 | 0.688 | -0.0662 (inactive) | 0.112 | -0.14 | -0.416 | -0.413 | -0.2 | -0.356 | -0.0448 | 0.454
CCc1cc2c(nc1CC)CCN(CCC(C)=NOC[C@@H](O)[C@H]1O[C@@H]3OC(C)(C)O[C@@H]3[C@H]1O)C2 | 0.424 | 0.386 (inactive) | -0.0111 | -0.0891 | 0.213 | 0.421 | -0.0959 | 0.398 | 0.382 | 0.971
Cc1ccc(S[C@]2(C(=O)O)CC(=O)N(Cc3ccccc3)[C@@H]2c2ccc(CO)cc2I)cc1 | 0.258 | -0.523 (inactive) | -0.206 | -0.13 | 0.701 | 0.921 | 0.223 | 0.21 | 0.347 | 0.883
CCc1cccc(NC(=O)O[C@H]2[C@H](OC(=O)Nc3ccc4c(c3)OCO4)[C@@H](OC(=O)Nc3ccc4c(c3)OCO4)[C@@H](OC)O[C@@H]2CO)c1 | 0.539 | 0.108 (inactive) | 0.42 | -0.0714 | 0.645 | 2.42 | 0.665 | 1.29 | 0.463 | 0.638
COC(=O)[C@@H]1CCCN1C(=O)[C@@H](C)CO | 0.448 | -0.505 (inactive) | 0.0042 | -0.16 | 0.192 | 0.84 | -0.436 | 0.95 | 0.584 | 0.873
O=C1O[C@@H](c2ccccc2)[C@@H](c2ccccc2)N2[C@@H](c3ccc(OCCO)cc3)[C@]3(C(=O)Nc4ccccc43)[C@@H](C(=O)N3CCN(c4ncccn4)CC3)[C@H]12 | 0.162 | 0.338 (inactive) | 0.0824 | -0.091 | 0.403 | 1.84 | 0.88 | 1.3 | 0.902 | 1.15
C[N+](C)(C)CCCCCCNC(=O)[C@@H]1C[C@@H]2C(=O)N3CCC[C@H]3C(=O)N2[C@@H]1c1cccc(OCCO)c1 | -0.45 | 0.372 (inactive) | -0.182 | -0.205 | 0.581 | 1.56 | 0.338 | 0.927 | 0.954 | 0.743
CCN1C(=O)[C@H]2[C@H]3[C@H](O)[C@H](O)CC(=NO[C@@H]4O[C@H](CO)[C@@H](O)[C@H](O)[C@H]4O)[C@@H]3CC[C@H]2C1=O | -0.647 | 0.103 (inactive) | -0.213 | -0.203 | -0.12 | -1.22 | -0.378 | -1.5 | -0.229 | -1.14
O=C1C[C@@H](O)[C@@H](O)[C@@H]2[C@@H]3C(=O)N(c4cccc(Oc5ccccc5)c4)C(=O)[C@@H]3CC[C@@H]12 | 0.164 | -0.397 (inactive) | 0.0496 | 0.0364 | 0.285 | 0.625 | 0.318 | 1.03 | 0.364 | 0.899
O=C1C2C=CC(C(O)c3ccc([N+](=O)[O-])cc3)N(Nc3ccc([N+](=O)[O-])cc3)C2C(=O)N1c1ccccc1 (stereo not given) | 0.921 | 0.373 (inactive) | 0.351 | 0.0518 | 0.661 | 2.71 | 0.789 | 1.29 | -0.256 | 1.19
C=CCOC(=O)[C@H]1[C@@H]2C(=O)O[C@@H](c3ccccc3)[C@@H](c3ccccc3)N2[C@@H](c2ccc(OCCOC(=O)[C@H]3C[C@H]4C(=O)N5CCC[C@H]5C(=O)N4[C@H]3c3cccc(OCCO)c3)cc2)[C@]12C(=O)Nc1ccc(I)cc12 | 0.898 | 1.9 (inactive) | 1.36 | 0.554 | 0.879 | 3.06 | 1.25 | 1.29 | 1.24 | 1.23
O=C1C[C@]2(c3ccc([N+](=O)[O-])cc3)C(=O)N(CCN3CCOCC3)c3cc(CO)ccc3[C@H]2N1CC12CC3CC(CC(C3)C1)C2 | 0.89 | 0.83 (inactive) | -0.185 | -0.174 | 0.185 | 0.253 | 0.713 | -0.631 | -1.03 | -0.163
N#Cc1ccc(NN2C(C(O)c3cc(C(F)(F)F)cc(C(F)(F)F)c3)C=CC3C(=O)N(c4ccccc4)C(=O)C32)cc1 (stereo not given) | 0.996 | 0.239 (inactive) | 0.425 | 0.0388 | 0.612 | 2.82 | 0.557 | 1.33 | -0.904 | 1.19

Reference: PubChem BioAssay
